# Measured values as given in the supplement of paper PMC6555819.
# System: VDR:RXRa (NR concentration 270 nM, RXRa partner concentration 90 nM)
# Assay: PBM binding z-score (relative to random genomic background probes); higher = stronger binding; sequences stand for … in GC…GCGATTGACAGCGTAGAATGAAGG
# Description: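 Protein-binding microarray (Agilent 4x180K custom design, double-stranded 60-nt probes: 5' GC cap, 34-nt variable region, 24-nt constant primer region; full probe sequence given). Purified or IVT nuclear receptor:RXRα heterodimers (3:1 NR:RXRα, mostly 270:90 nM) or homodimers were incubated for 1 h in PBS with 2% milk and no ligand, then detected with Alexa488 antibodies. Fluorescence from o1-orientation probes (~5 replicates averaged) was converted to z-scores against 500 random hg19 background probes. Variable regions are seed direct-repeat (DR0–DR5) sites, all their single-nucleotide variants and half-site ablations.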
row,Sequence,PBM binding z-score
1,TCATATAGGTAGAAGGTGAAAGTCGGTGTGGTAA,0.866
2,ACTATTAGTTGACTTATGGCAACCGATACGACGC,0.458
3,CAAACTAGCTCACCGGAAGGTCAAAGTCCGCATG,2.8
4,CCTAGTTGGTCAGGAGGTGACACACCGGATATGA,0.277
5,CTCGAAAGGTCGTGTTCAGGTGAGTATACCAAAC,3.35
6,GCCATTAGTTGAAAGGGCAACCGAATGATTCTCG,0.274
7,ATCTCTAGGTAACCAAGTGCAGTGAATGCCGAAC,1.3
8,TCTTGTAAATCAAGCAGGTTAAGAAAGCCTGAGT,0.479
9,GCGACTGGGGCAAAGCAGGCTACCATAAGGTTGG,-0.662
10,TCTGCTAGGTCAACGATGGTCCGCTAATCTGCTA,1.14
11,ACTAGCAGGCCAAGTTTGGGTTACTCAAACAAAG,-0.254
12,AGTCAAAGTTCATCTAGGTTACGTAAGATATGCT,5.8
13,ATCGAAAGGTCGAGAGGTGAGTATACAGAAAGGC,2.73
14,CAAACTAGGTCACGGAGGTCAAAGTCCGTGCGTA,7.92
15,TCTACTTGGTCAAAGGTCACACACTCGAAATGCG,5.28
16,TAGCTTAGGTCATTCAGGGGCCAGTATAGAAAGC,3.19
17,TCTAGCAGGCCAGAGGGTCACTCCAGAGGTACGG,0.993
18,GCGACTAGGGCAAAGCAGGTTACCATAAGGTTGG,-0.209
19,TCATATAGGTAAATGCTAGCTGAAAGTCCGATCT,0.702
20,CTACCAAGGTGAACAAGGTCGTAGATTACTATTC,5.56

row,Sequence,PBM binding z-score
1,CCTTACGCGTCAAGGTTATAGCACGGGTGGTACG,0.442
2,ACTCTTAGTTGACTTAGGGCAACCGATACGACGC,0.416
3,ATAGGTAGGTTAAGGGTCATTCAGGTTGGTTCGC,5.65
4,TCTGCTAGGTCAGTTGGTCAGATAACGAGCTGCC,0.238
5,CGTCCAGGGTCAGCAGGTCAGTGAAAGCGACGTG,4.15
6,TAGCCTAGGTCAGATCTGGCCAGTATACGCTATA,0.166
7,TAGCCCAGGTCAGATCGGGCCAGTATACGCTATA,0.983
8,TCGAGTAGGTTAGTCGGGGCATCCAGCCAACATA,1.5
9,GCTAGTTGGTCATTAAAAGGTCACACACCGGTCG,4.42
10,CCTCGGAGGACAACGGGAGGTCAGAGCTGCCAGA,1.91
11,CAAACTAGGTCAAGAAGTCAAAGTCCGCTTCCCG,1.93
12,CCTACTGTGCCAAAAAGGTCATTGATGCCGATAA,4.92
13,ACTATTAGTTGACTTAGGGCAACCGATACGACGC,0.152
14,CTCGAAAGGTCGGTTGAGGTGGGTATACGGATAA,1.63
15,CAGCTTAGGTCAGGGCCAGTATAGGAGGAACGTT,0.513
16,TCTTGTAGATCAACAGTAGGTTAAGAAAGATCGA,0.333
17,TAGCCTAGGTCAGATAGGGCCAGTATACGCTATA,1.11
18,CCGACTGGGGCATAAGGTTATCATAAGCCAGCCC,0.25
19,CATAAAGGGTCAGCTAGGCCAGAGTAGGGACGGC,4.05
20,CCTAGTTGGTCAAGGTCATACACGCTATAGGTAC,4.33
